Experimental data taken from PubChem BioAssay AID652175 (National Center for Advancing Translational Sciences (NCATS), 2013).
Records with an inconclusive call do not appear. Where a call stands in place of a potency, no number is given. The source made the active and inactive calls. Calls come from the whole dose curve; as a rule, active = well fitted inhibition curve with a large enough effect; inconclusive = small, poorly fitted or top-dose-only effect; inactive = no such curve, though single readings can be large or run the other way.

assay: qHTS Assay for Lipid Storage Modulators: S3 Assay against Probe and Analogs; details: Drosophila S3 cells, BODIPY lipid droplet fluorescence, 18-24 h, oleic acid added to induce droplets; series mostly up to 46.1 µM
Method in brief: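 Drosophila S3 cells, 5,000/well, dosed with compounds (0.46% DMSO final) and oleic acid to induce lipid droplets, 18-24 h at 25 °C. BODIPY 493/503 and Cell Tracker Red read by laser-scanning cytometry; % activity relative to 20 uM Triacsin C.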

SMILES	Potency
CCOc1ccc(CCNC(=O)c2cc3ccccc3o2)cc1OCC	inactive
Cc1ccc(NC(=O)c2ccc(CN3CCN(C)CC3)cc2)cc1Nc1nc(-c2cccnc2)cs1	inactive
COc1cc(C)c(Sc2cnc(NC(=O)c3ccc(CNC(C)C(C)(C)C)cc3)s2)cc1C(=O)N1CCN(C(C)=O)CC1 (centres undefined)	inactive
O=C(NC1CCCc2c1cnn2-c1ccc(O)cc1)c1ccccn1 (centres undefined)	1.2 nM (active)
CCOc1ccc(CCNC(=O)c2csc(Br)n2)cc1OCC	inactive
CCOC(=O)C1CCN(C(=O)C(C)(C)NC(=O)Nc2ccc3ccccc3c2)CC1	4690 nM (active)
CCOc1ccc(CCNC(=O)c2cc3sccc3n2Cc2ccc(Cl)c(F)c2)cc1OCC	5.9 nM (active)
CCOc1ccc(CCNC(=O)c2cc3sccc3[nH]2)cc1OCC	inactive
CCOc1ccc(CCNC(=O)c2ccc(C3(C(F)(F)F)N=N3)cc2)cc1OCC	inactive
CN(C)Cc1ccc(-c2nc3cccc4c3n2CCNC4=O)cc1	inactive
COc1cc(Nc2ncc(F)c(Nc3ccc4c(n3)NC(=O)C(C)(C)O4)n2)cc(OC)c1OC	inactive
CCn1c(C(=O)NCc2ccc(OC)c(OC)c2)cc2sccc21	inactive
O=C(NC1CCCc2c1cnn2-c1ccc(F)cc1F)c1ccsc1 (centres undefined)	11.8 nM (active)
O=C(Cc1ccccc1)NC1CCCc2c1cnn2-c1ccc(F)cc1F (centres undefined)	inactive
CCOc1ccc(CCNC(=O)c2ccc(N3N=C(C)CC3=O)cc2)cc1OCC	inactive
CC(C)(NC(=O)Nc1ccccc1Cl)C(=O)N1CCC(C(=O)O)CC1	inactive
CC(NCc1ccc2c(c1)nc(NC(=O)c1ccc(-c3cn[nH]c3)s1)n2CC(C)(C)O)C(C)(C)C (centres undefined)	inactive
CC1=C(C(=O)NC2CCCc3c2cnn3-c2ccc(F)cc2F)OCCO1 (centres undefined)	59 nM (active)
O=C(Nc1cccc2c1cnn2-c1ccc(F)cc1)c1ccccn1	inactive
CCOc1ccc(CCNC(=O)c2cc3ccccc3n2Cc2cc(C)cc(C)n2)cc1OCC	16.6 nM (active)
CCn1c(C(=O)NCCc2ccc(OC)c(OC)c2)cc2sccc21	inactive
O=C(NCCc1ccc(OCC(F)(F)F)c(OCC(F)(F)F)c1)c1cc2sccc2n1Cc1ccccc1	1320 nM (active)
Cc1cc(SCc2sc(-c3ccc(C(F)(F)F)cc3)nc2C)ccc1OCC(=O)O	inactive
CCOC(=O)C1CCN(C(=O)C2(NC(=O)Nc3ccc(F)cc3F)CCCCC2)CC1	inactive
C[C@@H](NCCCc1cccc(C(F)(F)F)c1)c1cccc2ccccc12	inactive
CCOc1ccc(CCNC(=O)c2cc3sccc3n2CCN2CCOCC2)cc1OCC	148 nM (active)
CCOC(=O)C1CCN(C(=O)C(C)(C)NC(=O)Nc2ccc(-c3ccccc3)cc2)CC1	inactive
O=C(NC1CCCc2c1cnn2-c1ccc(F)cc1F)C1CC1 (centres undefined)	inactive
COc1cccc(-n2ncc3c2CCCC3NC(=O)c2ccccn2)c1 (centres undefined)	3.7 nM (active)
